Source: PubChem BioAssay (NCI)
Values joined by “and” are separate entries in the source; they are usually repeats but may differ in a detail not shown here. Identical values can stand only once. This is part of a sample that, as a whole, favours compounds with a hit. Of some 83,000 tested, about 20% had one in any assay.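 Compound tested at a single concentration for 48 hours in 96-well plates; a percent growth value below 10 was scored as active.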 Active and inactive are the calls of the source.

Tests used:
Experiment in all cases: NCI-60 one-dose screen, 48 h (100 = growth as untreated, 0 = no growth, -100 = all killed)
Conditions in all cases: 10 µM unless noted
HCT-15 colon = test system: HCT-15 colon
HT29 colon = test system: HT29 colon
SNB-75 CNS = test system: SNB-75 CNS
SNB-19 CNS = test system: SNB-19 CNS
U251 CNS = test system: U251 CNS
PC-3 prostate = test system: PC-3 prostate
SK-MEL-5 melanoma = test system: SK-MEL-5 melanoma
UACC-62 melanoma = test system: UACC-62 melanoma
LOX IMVI melanoma = test system: LOX IMVI melanoma
SK-MEL-28 melanoma = test system: SK-MEL-28 melanoma

Row | SMILES | growth (HCT-15 colon) | growth (HT29 colon) | growth (SNB-75 CNS) | growth (SNB-19 CNS) | growth (U251 CNS) | growth (PC-3 prostate) | growth (SK-MEL-5 melanoma) | growth (UACC-62 melanoma) | growth (LOX IMVI melanoma) | growth (SK-MEL-28 melanoma)
1 | C#COc1cccc(Nc2ncnc3cc(NC(=O)CF)ccc23)c1 | 28.6% [6.25 µM] (inactive) | 4.41% [6.25 µM] (active) | 48.2% [6.25 µM] (inactive) | 33.7% [6.25 µM] (inactive) | 23.1% [6.25 µM] (inactive) | 36% [6.25 µM] (inactive) | 36.2% [6.25 µM] (inactive) | 26.4% [6.25 µM] (inactive) | 36.8% [6.25 µM] (inactive) | 60.4% [6.25 µM] (inactive)
2 | c1ccc2c(c1)sc1ccccc12 | 103% (inactive) | 99.8% (inactive) | 85.3% (inactive) | 98.4% (inactive) | 99.3% (inactive) | 84.7% (inactive) | 91.1% (inactive) | 100% (inactive) | 93.9% (inactive) | 105% (inactive)
3 | CO/N=C1\CC[C@]2(C)[C@H]3CC[C@]4(C)C(=O)CC[C@H]4[C@@H]3C[C@@H]3SC(N)=N[C@@]32C1 | 93.8% (inactive) | 93.2% (inactive) | 97.1% (inactive) | 104% (inactive) | 105% (inactive) | 85.4% (inactive) | 101% (inactive) | 79.7% (inactive) | 98.1% (inactive) | 94.5% (inactive)
4 | C[N+]12CCC34C5=CC(=O)C(=O)C=C5[N+]5(C)C(=O)CC6OCC=C(C1)C(CC32)C6C45 (stereo not given) | 103% (inactive) | 104% (inactive) | 109% (inactive) | 104% (inactive) | 104% (inactive) | 106% (inactive) | 97.5% (inactive) | 106% (inactive) | 118% (inactive) | 108% (inactive)
5 | CC(=O)OC1CC2(O)C(CCC3(C)C(c4ccc(=O)oc4)CCC32O)C2(C)CCC(OC3OC(CO)C(O)C(O)C3O)C=C12 (stereo not given) | -85.2% (active) | -55% (active) | -61.4% (active) | -94% (active) | -92.1% (active) | -55.2% (active) | -91.9% (active) | -65.6% (active) | -85.4% (active) | -31.7% (active)
6 | COc1ccc(N)cc1OC | 94.4% (inactive) | 105% (inactive) | 92% (inactive) | 101% (inactive) | 117% (inactive) | 80.1% (inactive) | 107% (inactive) | 97.5% (inactive) | 105% (inactive) | 112% (inactive)
7 | O=C1NC(=O)C(=C/C=C/c2ccccc2)C(=O)N1 | 8.86% (active) | -71.6% (active) | 24.3% (inactive) | 53.8% (inactive) | 7.65% (active) | 27.7% (inactive) | 80.9% (inactive) | -11.9% (active) | -64.4% (active) | -34.7% (active)
8 | Clc1ccc(COC(Cn2ccnc2)c2ccc(Cl)cc2Cl)c(Cl)c1 (stereo not given) | 41.9% (inactive) and 46.2% (inactive) | 23.4% (inactive) and 31% (inactive) | 78.6% (inactive) and 90.2% (inactive) | 83.4% (inactive) and 83.8% (inactive) | 45.5% (inactive) and 69.4% (inactive) | 40.9% (inactive) and 39.3% (inactive) | 39% (inactive) and 3.49% (active) | 41.5% (inactive) and 52.1% (inactive) | 34% (inactive) and 47.6% (inactive) | 81.5% (inactive)
9 | OCCNC1CCCCC1 | 98.7% (inactive) | 109% (inactive) | 96.3% (inactive) | 105% (inactive) | 106% (inactive) | 103% (inactive) | 103% (inactive) | 97.2% (inactive) | 104% (inactive) | 104% (inactive)
10 | Cc1cc(N)ccc1N | 105% (inactive) | 109% (inactive) | 92.3% (inactive) | 102% (inactive) | 93.2% (inactive) | 87.6% (inactive) | 97.2% (inactive) | 103% (inactive) | 98.3% (inactive) | 107% (inactive)
11 | CC(C)COC(=O)Cc1ccccc1 | 109% (inactive) | 101% (inactive) | 99.9% (inactive) | 109% (inactive) | 101% (inactive) | 97.6% (inactive) | 98.7% (inactive) | 107% (inactive) | 101% (inactive) | 112% (inactive)
